Bioassay records as filed in PubChem BioAssay.
The list is not random: actives were taken first. Their share in the collection is about 3.4%.
TEAD-YAP inh – TEAD-YAP interaction inhibition. HEK-TIYL cells, TEAD-Gal4/YAP UAS-luciferase luminescence. inhibition, % at 9.12 µM. 1.4% of 640,000 active. AID 1259422; in the data active = inhibition above about 32%;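 note: 0% = median of test compound wells and 100% = reference inhibitor wells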
GPR151 activ – activates the human receptor GPR151 | activation, % at 11.2 µM | PathHunter beta-arrestin GPR151 cells, luminescence | 1% of 650,000 active; in the data active = activation above about 4.9%;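 note: 0% = median of compound wells and 100% = cells with positive control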
Target sequence (Q8TDV0 whole entry, looked up): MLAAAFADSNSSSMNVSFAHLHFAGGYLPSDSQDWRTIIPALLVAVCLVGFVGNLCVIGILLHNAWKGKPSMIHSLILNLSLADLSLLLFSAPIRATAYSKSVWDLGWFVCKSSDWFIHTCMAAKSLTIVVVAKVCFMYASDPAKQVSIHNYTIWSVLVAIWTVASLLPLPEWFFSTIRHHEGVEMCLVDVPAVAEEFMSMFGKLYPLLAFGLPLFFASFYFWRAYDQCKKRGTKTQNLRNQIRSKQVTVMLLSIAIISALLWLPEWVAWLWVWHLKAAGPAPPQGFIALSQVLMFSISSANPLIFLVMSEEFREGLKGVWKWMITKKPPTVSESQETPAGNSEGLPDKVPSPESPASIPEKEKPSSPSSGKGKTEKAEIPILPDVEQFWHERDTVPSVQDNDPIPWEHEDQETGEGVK
FBW7 activator – activators of human E3 ligase FBW7; normalized activity (activation), % at 26.1 µM; Q969H0; 0.13% of 650,000 active; AlphaScreen FBW7–phospho-cyclin E peptide binding, activator screen; in the data active = normalized activity above about 1.9%;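 note: purified mutant Fbw7 with reduced substrate affinity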
MITF inh – human MITF inhibition, primary screen | AlphaScreen MITF homodimerization, bead proximity signal | inhibition, % at 2.6 µM | AID 1259374 | 0.91% of 650,000 active; in the data active = inhibition above about 50%;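 note: 0% = vehicle wells with protein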
* = called active by the depositor.

SMILES	TEAD-YAP inh	GPR151 activ	FBW7 activator	MITF inh
O=C(NCc1ccco1)c1ccc(Br)cc1	2.2	1.5	0.4	14.2
Cc1ccc(NC(=O)c2n[nH]c3ccccc23)cc1Cl	-38.5	-3.9	0.1	4.2
Cc1cc(S(=O)(=O)N2CCN(Cc3ccccc3)CC2)c(Cl)cc1Cl	14.1	-0.6	0.1	0.8
O=c1c(Nc2cccc(Cl)c2)c(-c2ccccc2)c1=O	0.6	-1.4	0.0	9.1
CCn1c(SCC(=O)N2CCCC2)nnc1-c1ccncc1	-2.3	-0.7	0.0	-0.6
CCN(C(C)=O)C1=C(N2CCCC2)C(=O)c2ccccc2C1=O	84.3*	-1.6	0.2	11.2
COc1ccc(S(=O)(=O)Oc2ccc(C=C3C(=O)NC(=O)NC3=O)cc2OC)cc1	53.3*	0.4	-0.3	7.0
O=C(NC(=S)Nc1ccc2oc(-c3ccccc3)nc2c1)c1cncc(Br)c1	-3.0	0.3	0.1	3.7
COC(=O)c1ccc(/C=N/NC(=O)c2cc3ccccc3cc2O)cc1	20.6	-1.6	0.6	14.8
O=C(O)c1cccc(N/N=C/c2cc(Br)cs2)c1	37.8*	-8.1	-0.1	13.8
CCOC(=O)c1[nH]c(C)c(C(=O)/C=C/c2ccc(N(C)C)c([N+](=O)[O-])c2)c1C	49.7*	1.0	0.1	12.9
CN1CCN(c2ccc(-c3nc(NCCO)c4ncn(-c5ccccc5)c4n3)cc2)CC1	73.2*	-0.5	0.1	-11.2
CCOc1cc(/C=C(/C#N)C(=O)Nc2ccc(O)cc2)ccc1OC	43.8*	-0.4	0.0	8.4
CN1CCN(CC(=O)Nc2ccc(C(=O)N3CCCC3)cc2)CC1	5.3	-0.6	0.7	34.0
CC(=O)Nc1ccc2nc(NC(=O)C3CCCCC3)sc2c1	0.9	1.1	0.2	12.6
COC(=O)CSC1=C(C#N)C(c2ccccc2C)CC(=O)N1 (stereo not drawn)	6.7	-1.1	0.2	-8.8
Cc1nc(NCCC2=CCCCC2)c2c3c(sc2n1)CCCC3	-37.5	-0.7	-0.2	0.5
O=[N+]([O-])c1ccc(Cc2nnc(-c3ccccc3Cl)o2)cc1	27.0	0.7	-0.3	-0.4
COc1ccc(Cl)cc1C(=O)On1c(-c2ccc(Br)cc2)nc2ccccc2c1=O	7.1	-0.3	3.2*	6.5
CC1=C(C(=O)Nc2ccc(C)cn2)C(c2ccsc2)C2=C(CC(C)(C)CC2=O)N1 (stereo not drawn)	55.1*	-0.2	-0.3	-17.1
Cc1ccn(CC(=O)N2CCC3(CC2)CC3C(=O)N2CCN(Cc3cccs3)CC2)n1 (stereo not drawn)	11.1	0.3	-0.1	5.7
COc1ccc(C(Nc2cc(C)ccn2)c2ccc3cccnc3c2O)cc1OC (stereo not drawn)	61.3*	-0.6	-0.2	27.9
COC(=O)c1ccc(Nc2cc(C)nc3ccc(Cl)cc23)cc1	49.3*	0.7	0.0	12.8
COC(=O)c1cc(NC(=O)c2cccc(NC(=O)c3ccccc3)c2)cc(C(=O)OC)c1	15.7	-0.4	0.2	12.3
Cc1ccc2nc(-c3ccc(SCC(=O)O)nc3)[nH]c2c1	-4.5	-1.0	-0.2	-10.4
SMILES	TEAD-YAP inh	GPR151 activ	FBW7 activator	MITF inh
CC1=CC(C)(C)N2C(=O)C(=O)c3cc(OC(=O)c4ccccc4F)cc1c32	45.0*	-0.4	-0.3	5.1
CC(=O)Oc1ccc(C(=O)Nc2cc(C(=O)O)ccc2C)cc1	-10.2	-0.3	0.0	4.9
CCOC(=O)c1[nH]c2c(c1C)C(=O)CC(c1ccc(F)cc1)C2 (stereo not drawn)	49.4*	1.1	2.3*	-18.8
CC(C)COc1ccc(/C=C/C(=O)O)cc1	-29.6	-4.3	-0.2	-4.8
Nc1nc2cc3c(cc2s1)OCCO3	36.9*	-1.5	0.1	6.0
CCc1cccc(Nc2c(-c3ccc(OC)cc3)c(=O)c2=O)c1	-8.2	0.9	0.7	6.0
COc1ccc([N+](=O)[O-])cc1NC(=O)/C=C/c1ccc2c(c1)OCO2	7.2	-0.1	0.2	3.3
CN1C(=O)C(=Cc2ccccc2OCC(=O)O)C(=O)N(C)C1=S	5.9	1.3	-0.3	72.1*
CCN(CC)CCn1nc2c3c(cccc3c1=O)-c1ccccc1-2	81.5*	1.7	0.2	9.0
COc1ccc([N+](=O)[O-])cc1NC(=O)CS(=O)Cc1nc(-c2ccc(C)cc2)oc1C (stereo not drawn)	-1.6	-1.4	0.0	-2.8
CCOc1ccccc1-c1cc(C(=O)N/N=C(\C)c2cccs2)[nH]n1	48.7*	-0.4	0.0	11.1
O=C(CSCc1ccc(Cl)cc1Cl)Nc1ccc2c(c1)C(=O)NC2=O	13.2	1.4	0.0	16.9
Cn1c(NC(=O)CCCc2ccccc2)cc(=O)n(C)c1=O	-37.9	0.3	0.2	14.1
O=C1C2CC=CCC2C(=O)N1CC(=O)N(Cc1ccccc1)C1CCS(=O)(=O)C1 (stereo not drawn)	5.7	-0.9	0.0	15.2
Cn1c(=O)[nH]c(=O)c2c1nc(N1CCNCC1)n2CC(O)COc1ccc([N+](=O)[O-])cc1 (stereo not drawn)	11.6	-1.3	0.1	6.3
c1cc2c(cc1-c1cnc3ccc(NC4CCOCC4)nn13)OCO2	54.4*	-0.2	-0.3	-28.3
Cc1nc2c(ccc3nc(NC(=O)CN4C(=O)c5ccccc5C4=O)sc32)s1	7.2	-0.6	0.1	2.1
Cc1ccccc1S(=O)Cc1ccc(C(=O)N2CCN(c3ccccn3)CC2)o1 (stereo not drawn)	42.2*	1.0	0.1	15.0
O=C(Nc1cccc(OC(=O)c2ccc(F)c(S(=O)(=O)N3CCOCC3)c2)c1)c1ccccc1	32.2*	-0.8	-0.1	-2.8
O=C(Nc1cccc2cnccc12)c1cccc(S(=O)(=O)N2CCCCCC2)c1	38.2*	1.1	0.4	8.5
CC(=O)Nc1ccc(Nc2nc(N3CCCC3CO)nc3c2ncn3-c2ccsc2)cc1 (stereo not drawn)	14.6	-1.4	-0.4	15.5
Clc1cncc(Cl)c1N1CCN(c2ccc(-c3cccnc3)cn2)CC1	50.3*	0.0	-0.4	16.0
COC(=O)Nc1nc2ccc(C(=O)c3ccccc3)cc2[nH]1	32.6*	3.1	0.5	-4.8
CSc1ccc(-c2cc(=O)c3cc(O)ccc3o2)cc1	44.0*	-2.7	-0.2	-5.0
COC(=O)c1c(NC(=O)C(=O)NCc2ccncc2)sc2c1CCC2	-11.6	0.3	-0.2	0.7
SMILES	TEAD-YAP inh	GPR151 activ	FBW7 activator	MITF inh
CCCCN(CC)S(=O)(=O)c1cc(C(=O)Nc2ccc(Oc3ccccc3)cc2)ccc1F	59.9*	0.4	-0.1	-3.6
COc1ccc(C(CC(=O)O)NC(=O)COc2cc(C)ccc2C)cc1OC (stereo not drawn)	5.1	-0.8	2.9*	3.4
O=C(N/N=C/c1ccc2c3c(cccc13)CC2)C1COc2ccccc2O1 (stereo not drawn)	48.9*	-1.1	0.0	-23.3
CCN1CCN(C2CCN(Cc3ccccc3[N+](=O)[O-])CC2)CC1	-14.8	0.9	0.3	8.7
CCN1C(=O)N(CC)C2NC(=S)NNC21 (stereo not drawn)	81.7*	1.6	0.3	6.7
COc1cccc(/C=N/NC(=O)C(=O)Nc2ccccc2OC(F)(F)C(F)F)c1O	64.9*	3.8	0.0	0.1
CCC(O)CNC(=O)c1cccc(OC2CCN(S(=O)(=O)N(C)C)CC2)c1 (stereo not drawn)	1.7	-0.1	0.3	9.5
Cc1cc(C(=O)N[C@H](Cn2nc(-c3cccs3)ccc2=O)C(C)C)on1	12.9	-0.4	0.2	3.9
